Test results reported in the supplement of paper PMC6411743.
± gives the standard deviation of the averaged measurements. Of roughly 6,200 targets only a part is listed; those with the largest changes were picked by preference.

Compound: Nc1ncnc2c1ncn2[C@@H]1O[C@H](COP(=O)(O)OP(=O)(O)NP(=O)(O)O)[C@@H](O)[C@H]1O [adenylyl imidodiphosphate]
Experiment: NP40-soluble protein abundance relative to vehicle (solubility fold change) (ratio); higher = more soluble protein in presence of AMP-PNP
Outline: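 Across three independent experiments, values are fold changes against the detergent-processed vehicle for each replicate, based on vsn-normalised intensities. The samples were Jurkat crude lysate treated with eight concentrations (0.1 to 10 mM) for 10 min at room temperature and then 3 min at 37 °C. Lysate was solubilised with 0.8% NP40 and benzonase, ultracentrifuged, and the supernatant analysed by TMT-labelled LC-MS/MS.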

Sequence of UniProt P16083 (P16083 whole entry, one chain of several): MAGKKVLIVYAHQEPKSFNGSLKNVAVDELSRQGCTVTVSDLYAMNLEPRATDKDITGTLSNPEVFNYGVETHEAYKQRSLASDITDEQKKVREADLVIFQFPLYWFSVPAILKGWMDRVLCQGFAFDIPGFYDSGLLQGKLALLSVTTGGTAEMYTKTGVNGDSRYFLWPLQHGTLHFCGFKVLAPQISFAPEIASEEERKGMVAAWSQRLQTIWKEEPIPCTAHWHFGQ
Sequence of UniProt P55060 (P55060 whole entry): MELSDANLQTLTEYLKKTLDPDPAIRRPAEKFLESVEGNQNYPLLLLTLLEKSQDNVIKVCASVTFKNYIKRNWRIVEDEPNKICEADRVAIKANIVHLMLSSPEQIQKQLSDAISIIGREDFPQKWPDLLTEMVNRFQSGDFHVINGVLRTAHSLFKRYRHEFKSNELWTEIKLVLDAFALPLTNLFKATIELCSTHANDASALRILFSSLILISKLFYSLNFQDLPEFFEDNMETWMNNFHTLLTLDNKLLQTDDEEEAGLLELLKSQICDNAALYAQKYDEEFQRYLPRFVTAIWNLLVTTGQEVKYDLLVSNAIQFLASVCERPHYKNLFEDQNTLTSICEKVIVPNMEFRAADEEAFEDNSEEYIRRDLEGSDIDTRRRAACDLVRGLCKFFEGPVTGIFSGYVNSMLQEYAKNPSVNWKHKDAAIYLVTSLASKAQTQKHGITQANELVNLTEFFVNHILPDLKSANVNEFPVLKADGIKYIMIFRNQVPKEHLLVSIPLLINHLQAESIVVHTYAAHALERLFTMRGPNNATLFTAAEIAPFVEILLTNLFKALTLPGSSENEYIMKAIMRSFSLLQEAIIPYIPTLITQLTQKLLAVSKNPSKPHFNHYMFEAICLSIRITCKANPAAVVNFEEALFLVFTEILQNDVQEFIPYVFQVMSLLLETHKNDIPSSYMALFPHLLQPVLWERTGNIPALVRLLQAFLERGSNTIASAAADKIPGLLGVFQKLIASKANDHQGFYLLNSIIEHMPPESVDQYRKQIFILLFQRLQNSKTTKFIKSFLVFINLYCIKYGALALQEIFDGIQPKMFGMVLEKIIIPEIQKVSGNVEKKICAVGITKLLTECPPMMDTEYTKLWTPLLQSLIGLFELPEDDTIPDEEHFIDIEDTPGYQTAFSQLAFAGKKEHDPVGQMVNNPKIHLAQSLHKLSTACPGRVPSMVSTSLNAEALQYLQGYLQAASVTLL
Sequence of UniProt P20248 (P20248 whole entry): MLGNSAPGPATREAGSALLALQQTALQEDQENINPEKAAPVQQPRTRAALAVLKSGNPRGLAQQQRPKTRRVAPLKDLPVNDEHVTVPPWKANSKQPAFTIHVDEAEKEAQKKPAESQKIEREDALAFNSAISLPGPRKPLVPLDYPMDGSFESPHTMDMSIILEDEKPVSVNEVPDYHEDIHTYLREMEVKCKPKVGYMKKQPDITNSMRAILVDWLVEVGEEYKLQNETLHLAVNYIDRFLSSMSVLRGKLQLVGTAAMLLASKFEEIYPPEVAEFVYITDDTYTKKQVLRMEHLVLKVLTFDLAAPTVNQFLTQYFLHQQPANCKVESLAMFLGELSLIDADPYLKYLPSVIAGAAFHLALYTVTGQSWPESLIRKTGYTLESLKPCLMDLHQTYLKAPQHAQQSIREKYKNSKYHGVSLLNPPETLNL
Sequence of UniProt P14649 (P14649 whole entry): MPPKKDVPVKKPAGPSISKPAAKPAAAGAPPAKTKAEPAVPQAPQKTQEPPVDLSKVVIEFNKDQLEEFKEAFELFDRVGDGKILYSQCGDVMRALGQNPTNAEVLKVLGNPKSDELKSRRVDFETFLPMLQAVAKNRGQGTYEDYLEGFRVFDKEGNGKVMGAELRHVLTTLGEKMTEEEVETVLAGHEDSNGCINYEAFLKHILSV
Sequence of UniProt P12004 (P12004 whole entry): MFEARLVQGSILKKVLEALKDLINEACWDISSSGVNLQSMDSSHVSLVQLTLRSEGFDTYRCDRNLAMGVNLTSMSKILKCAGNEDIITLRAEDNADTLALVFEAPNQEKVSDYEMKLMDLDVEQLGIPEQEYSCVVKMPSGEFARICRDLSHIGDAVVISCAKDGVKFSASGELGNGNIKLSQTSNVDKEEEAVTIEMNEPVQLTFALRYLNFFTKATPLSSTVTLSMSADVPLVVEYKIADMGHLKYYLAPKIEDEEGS
Sequence of UniProt P14927 (P14927 whole entry): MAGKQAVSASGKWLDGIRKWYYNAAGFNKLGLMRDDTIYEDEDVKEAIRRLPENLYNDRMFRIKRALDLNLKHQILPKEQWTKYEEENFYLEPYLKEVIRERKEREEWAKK
Sequence of UniProt Q13107 (Q13107 whole entry): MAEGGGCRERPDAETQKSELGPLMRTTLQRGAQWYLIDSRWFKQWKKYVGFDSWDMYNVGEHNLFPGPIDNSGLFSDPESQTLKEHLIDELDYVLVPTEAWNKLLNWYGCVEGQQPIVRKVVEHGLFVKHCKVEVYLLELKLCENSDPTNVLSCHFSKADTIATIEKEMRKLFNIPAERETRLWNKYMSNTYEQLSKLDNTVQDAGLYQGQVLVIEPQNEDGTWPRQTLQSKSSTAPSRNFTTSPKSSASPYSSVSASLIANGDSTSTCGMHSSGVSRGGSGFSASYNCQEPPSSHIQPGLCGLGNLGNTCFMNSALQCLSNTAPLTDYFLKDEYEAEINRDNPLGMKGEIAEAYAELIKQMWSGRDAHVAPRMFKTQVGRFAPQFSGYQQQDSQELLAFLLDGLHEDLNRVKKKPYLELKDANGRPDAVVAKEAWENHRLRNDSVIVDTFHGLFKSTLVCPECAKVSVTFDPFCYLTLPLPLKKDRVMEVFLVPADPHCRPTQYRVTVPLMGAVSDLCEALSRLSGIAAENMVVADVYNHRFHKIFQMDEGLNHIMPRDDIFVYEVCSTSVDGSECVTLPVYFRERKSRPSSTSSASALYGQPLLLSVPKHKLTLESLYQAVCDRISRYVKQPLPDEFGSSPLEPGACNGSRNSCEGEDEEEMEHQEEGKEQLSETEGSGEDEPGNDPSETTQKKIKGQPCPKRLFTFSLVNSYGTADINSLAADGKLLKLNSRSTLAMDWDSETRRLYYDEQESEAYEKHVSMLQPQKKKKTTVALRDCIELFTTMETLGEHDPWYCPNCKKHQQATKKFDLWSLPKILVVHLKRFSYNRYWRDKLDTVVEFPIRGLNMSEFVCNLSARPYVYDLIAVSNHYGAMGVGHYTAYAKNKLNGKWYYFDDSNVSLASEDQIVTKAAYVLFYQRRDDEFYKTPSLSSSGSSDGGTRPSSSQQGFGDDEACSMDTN
Sequence of UniProt P28331 (P28331 whole entry): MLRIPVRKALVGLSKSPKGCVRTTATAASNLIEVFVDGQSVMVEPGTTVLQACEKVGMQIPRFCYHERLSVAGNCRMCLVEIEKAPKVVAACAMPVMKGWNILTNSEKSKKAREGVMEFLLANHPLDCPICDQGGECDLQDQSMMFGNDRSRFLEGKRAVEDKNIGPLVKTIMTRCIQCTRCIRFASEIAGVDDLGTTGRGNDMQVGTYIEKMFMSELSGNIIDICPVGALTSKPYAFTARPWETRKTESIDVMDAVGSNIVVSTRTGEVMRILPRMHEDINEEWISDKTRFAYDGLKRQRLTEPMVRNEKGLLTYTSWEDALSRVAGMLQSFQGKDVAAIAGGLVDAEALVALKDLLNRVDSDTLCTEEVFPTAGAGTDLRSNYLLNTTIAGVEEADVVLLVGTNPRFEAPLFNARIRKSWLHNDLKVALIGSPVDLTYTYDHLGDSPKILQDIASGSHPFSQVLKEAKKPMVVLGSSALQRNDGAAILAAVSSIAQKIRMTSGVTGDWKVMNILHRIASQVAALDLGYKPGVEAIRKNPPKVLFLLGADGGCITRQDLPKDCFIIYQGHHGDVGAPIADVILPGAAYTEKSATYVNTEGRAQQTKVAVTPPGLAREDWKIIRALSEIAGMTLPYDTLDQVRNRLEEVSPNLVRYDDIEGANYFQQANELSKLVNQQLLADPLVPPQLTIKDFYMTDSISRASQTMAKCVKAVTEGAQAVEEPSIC
Sequence of UniProt P38935 (P38935 whole entry): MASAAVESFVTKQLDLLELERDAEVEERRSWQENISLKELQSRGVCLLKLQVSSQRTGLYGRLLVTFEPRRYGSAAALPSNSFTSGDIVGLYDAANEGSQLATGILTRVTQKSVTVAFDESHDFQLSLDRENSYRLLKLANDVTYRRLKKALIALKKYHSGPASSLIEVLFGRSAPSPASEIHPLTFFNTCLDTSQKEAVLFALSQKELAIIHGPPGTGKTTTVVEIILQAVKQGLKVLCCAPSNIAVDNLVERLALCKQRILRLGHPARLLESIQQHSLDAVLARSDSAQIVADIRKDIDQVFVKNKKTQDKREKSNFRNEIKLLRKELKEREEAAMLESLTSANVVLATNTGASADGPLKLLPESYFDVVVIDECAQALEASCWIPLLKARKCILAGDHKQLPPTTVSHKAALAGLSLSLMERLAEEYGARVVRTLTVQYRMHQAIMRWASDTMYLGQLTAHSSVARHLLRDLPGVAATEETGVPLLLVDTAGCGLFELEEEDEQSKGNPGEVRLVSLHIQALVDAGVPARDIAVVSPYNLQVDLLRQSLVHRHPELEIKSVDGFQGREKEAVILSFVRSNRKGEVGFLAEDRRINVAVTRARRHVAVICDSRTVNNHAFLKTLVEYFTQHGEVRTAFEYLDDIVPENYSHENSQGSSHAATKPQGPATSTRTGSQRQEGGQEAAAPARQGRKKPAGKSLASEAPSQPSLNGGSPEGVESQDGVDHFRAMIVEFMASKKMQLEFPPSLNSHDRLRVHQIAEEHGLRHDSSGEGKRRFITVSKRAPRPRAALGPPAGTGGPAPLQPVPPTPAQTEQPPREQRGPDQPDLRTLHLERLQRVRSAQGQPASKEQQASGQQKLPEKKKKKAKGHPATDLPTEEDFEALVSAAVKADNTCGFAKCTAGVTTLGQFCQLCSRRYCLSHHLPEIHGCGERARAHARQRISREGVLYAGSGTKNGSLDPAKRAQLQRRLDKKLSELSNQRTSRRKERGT

Target	NP40-soluble protein abundance (concentration: 1mM)	NP40-soluble protein abundance (concentration: 2mM)	NP40-soluble protein abundance (concentration: 4mM)	NP40-soluble protein abundance (concentration: 6mM)	NP40-soluble protein abundance (concentration: 8mM)	NP40-soluble protein abundance (concentration: 10mM)
MYL6B (UniProt P14649)	1.02 ± 0.042	1.1 ± 0.053	1.01 ± 0.034	0.987 ± 0.051	0.925 ± 0.041	0.962 ± 0.019
POLR1A (UniProt O95602)	1 ± 0.017	1 ± 0.086	1.07 ± 0.1	1.08 ± 0.12	1.07 ± 0.14	1.11 ± 0.14
RBM5 (UniProt P52756)	1.05 ± 0.026	1.072 ± 0.0062	1.09 ± 0.038	1.06 ± 0.071	1.06 ± 0.061	1.1 ± 0.071
IGHMBP2 (UniProt P38935)	1.17 ± 0.014	1.16 ± 0.05	1.22 ± 0.083	1.26 ± 0.086	1.33 ± 0.06	1.42 ± 0.12
UniProt P36639|P36639-2|P36639-3|P36639-4	1 ± 0.037	0.988 ± 0.059	1.09 ± 0.085	1.03 ± 0.022	1.07 ± 0.012	1.06 ± 0.065
TPM4 (UniProt P67936)	1.21 ± 0.19	1.42 ± 0.15	1.27 ± 0.3	1.35 ± 0.3	1.44 ± 0.047	1.24 ± 0.16
UniProt P28331|P28331-2	0.972 ± 0.037	0.935 ± 0.081	0.954 ± 0.059	0.949 ± 0.055	0.938 ± 0.037	0.942 ± 0.086
UniProt Q02078-2|Q02078-4|Q02078-6|Q02078-5	1.0199 ± 0.0007	1.03 ± 0.017	1.023 ± 0.0072	0.98 ± 0.014	0.9784 ± 0.0097	0.98 ± 0.053
UniProt Q02880|Q02880-2	1.56 ± 0.036	1.63 ± 0.041	1.77 ± 0.12	1.88 ± 0.19	1.95 ± 0.18	2.01 ± 0.25
UniProt P49005|F8W8R3	0.977 ± 0.021	0.947 ± 0.059	0.973 ± 0.027	0.929 ± 0.011	0.9339 ± 0.0057	0.925 ± 0.037
UniProt P16383|P16383-2	1.05 ± 0.038	1.09 ± 0.044	1.101 ± 0.0092	1.08 ± 0.03	1.07 ± 0.033	1.097 ± 0.0024
UniProt P49588|P49588-2	1.01 ± 0.013	0.976 ± 0.05	0.967 ± 0.041	0.979 ± 0.013	0.954 ± 0.03	0.952 ± 0.05
GCLC (UniProt P48506)	0.993 ± 0.027	0.928 ± 0.043	0.976 ± 0.033	0.941 ± 0.014	0.963 ± 0.029	0.922 ± 0.02
UniProt P49750-3|P49750-4	1.07 ± 0.027	1.17 ± 0.077	1.17 ± 0.015	1.23 ± 0.065	1.25 ± 0.07	1.35 ± 0.085
IGFBP2 (UniProt P18065)	1.03 ± 0.034	1.03 ± 0.058	1.01 ± 0.067	0.966 ± 0.0077	0.991 ± 0.021	0.957 ± 0.014
UniProt P23771|P23771-2	0.959 ± 0.029	0.99 ± 0.043	0.9254 ± 0.0013	0.895 ± 0.0095	0.908 ± 0.012	0.908 ± 0.022
TXLNA (UniProt P40222)	1.04 ± 0.059	1.17 ± 0.13	1.08 ± 0.14	1.21 ± 0.15	1.35 ± 0.046	1.2 ± 0.2
YBX1 (UniProt P67809)	0.986 ± 0.088	1.22 ± 0.36	1.07 ± 0.12	1.23 ± 0.072	1.21 ± 0.031	1.34 ± 0.067
UQCRB (UniProt P14927)	0.9813 ± 0.003	1.07 ± 0.082	0.954 ± 0.025	0.969 ± 0.018	0.935 ± 0.0015	0.933 ± 0.023
UniProt P61289|P61289-2	0.983 ± 0.064	0.955 ± 0.12	0.808 ± 0.23	0.886 ± 0.17	0.999 ± 0.037	0.968 ± 0.1

Target	NP40-soluble protein abundance (concentration: 1mM)	NP40-soluble protein abundance (concentration: 2mM)	NP40-soluble protein abundance (concentration: 4mM)	NP40-soluble protein abundance (concentration: 6mM)	NP40-soluble protein abundance (concentration: 8mM)	NP40-soluble protein abundance (concentration: 10mM)
UniProt P36402-5	0.952 ± 0.025	0.984 ± 0.03	0.924 ± 0.046	0.876 ± 0.025	0.8484 ± 0.0036	0.837 ± 0.015
UROS (UniProt P10746)	1.04 ± 0.012	1.03 ± 0.015	1 ± 0.045	0.99 ± 0.029	0.975 ± 0.051	0.982 ± 0.075
UniProt P98082|P98082-2|P98082-3	1.016 ± 0.0042	1.03 ± 0.042	1.042 ± 0.0097	1.016 ± 0.004	1.017 ± 0.0048	1.035 ± 0.0064
UniProt Q12769|G3V198	1 ± 0.024	0.9518 ± 0.0046	0.9433 ± 0.006	0.9621 ± 0.0016	0.99281 ± 0.00096	0.991 ± 0.019
UniProt P56282|P56282-3|P56282-2	0.973 ± 0.03	0.933 ± 0.065	0.968 ± 0.026	0.952 ± 0.036	0.942 ± 0.041	0.951 ± 0.045
UniProt Q13163|Q13163-2|Q13163-3|Q13163-4	0.968 ± 0.026	1.01 ± 0.041	1.02 ± 0.057	0.958 ± 0.049	0.933 ± 0.019	0.941 ± 0.022
UniProt Q01082|Q01082-3	1.05 ± 0.028	1.08 ± 0.035	1.05 ± 0.019	1.08 ± 0.06	1.05 ± 0.032	1.09 ± 0.056
GTF2F2 (UniProt P13984)	1 ± 0.011	1.06 ± 0.023	1.04 ± 0.019	1.07 ± 0.018	1.07 ± 0.015	1.103 ± 0.0083
UniProt Q01085-2	0.997 ± 0.044	0.976 ± 0.057	0.992 ± 0.029	0.957 ± 0.037	0.9409 ± 0.0074	0.952 ± 0.032
UniProt P62318|P62318-2	1.07 ± 0.086	1.12 ± 0.12	1.19 ± 0.099	1.22 ± 0.017	1.29 ± 0.09	1.32 ± 0.056
UniProt P09651-2|P09651	1.04 ± 0.11	1.09 ± 0.075	1.09 ± 0.11	1.14 ± 0.15	1.18 ± 0.15	1.25 ± 0.18
UniProt P15170-2|P15170-3|H3BSV8	0.993 ± 0.025	0.955 ± 0.035	0.96 ± 0.01	0.995 ± 0.012	0.964 ± 0.014	0.968 ± 0.043
CCNA2 (UniProt P20248)	1.03 ± 0.042	1.07 ± 0.057	1.01 ± 0.033	1.01 ± 0.028	0.975 ± 0.014	1.04 ± 0.071
NUP155 (UniProt O75694)	0.983 ± 0.046	0.919 ± 0.062	1 ± 0.025	0.98 ± 0.039	1.01 ± 0.035	1 ± 0.023
UniProt P16083|Q5TD07	1.02 ± 0.02	0.982 ± 0.074	0.988 ± 0.034	0.991 ± 0.02	0.993 ± 0.04	0.982 ± 0.052
PAK1 (UniProt Q13153)	0.989 ± 0.035	1.05 ± 0.046	0.989 ± 0.036	0.981 ± 0.013	0.926 ± 0.032	0.975 ± 0.041
UniProt P18433|P18433-2|P18433-3|P18433-4	1.029 ± 0.0089	1.03 ± 0.027	1.03 ± 0.032	0.987 ± 0.023	1.02 ± 0.018	1.03 ± 0.036
SLC2A1 (UniProt P11166)	1.015 ± 0.005	0.999 ± 0.042	1.02 ± 0.055	0.998 ± 0.029	1.01 ± 0.032	1.01 ± 0.053
UniProt Q06787|Q06787-3|Q06787-5|Q06787-8|Q06787-9|Q06787-7	1.05 ± 0.04	1.11 ± 0.013	1.1 ± 0.02	1.22 ± 0.066	1.24 ± 0.016	1.36 ± 0.02
UniProt P00167|P00167-2	0.995 ± 0.028	0.984 ± 0.033	0.936 ± 0.036	0.992 ± 0.011	0.948 ± 0.021	0.966 ± 0.012

Target	NP40-soluble protein abundance (concentration: 1mM)	NP40-soluble protein abundance (concentration: 2mM)	NP40-soluble protein abundance (concentration: 4mM)	NP40-soluble protein abundance (concentration: 6mM)	NP40-soluble protein abundance (concentration: 8mM)	NP40-soluble protein abundance (concentration: 10mM)
UniProt P33981|P33981-2	1.04 ± 0.027	1.021 ± 0.0069	1.05 ± 0.033	1.018 ± 0.01	1.02 ± 0.034	1.03 ± 0.036
METAP1 (UniProt P53582)	1.05 ± 0.046	1.06 ± 0.081	1.16 ± 0.071	1.31 ± 0.046	1.37 ± 0.061	1.38 ± 0.074
USP4 (UniProt Q13107)	1 ± 0.018	0.967 ± 0.044	1 ± 0.046	0.97 ± 0.042	0.975 ± 0.039	0.942 ± 0.038
HNRNPH2 (UniProt P55795)	0.9889 ± 0.0045	0.934 ± 0.086	0.946 ± 0.028	0.947 ± 0.023	0.9566 ± 0.0082	0.908 ± 0.019
LDHB (UniProt P07195)	1.01 ± 0.019	0.92 ± 0.025	0.947 ± 0.02	0.973 ± 0.036	0.969 ± 0.024	0.943 ± 0.013
POLR3D (UniProt P05423)	0.982 ± 0.017	1.01 ± 0.02	0.993 ± 0.035	0.961 ± 0.041	0.971 ± 0.037	0.998 ± 0.065
PCNA (UniProt P12004)	1.008 ± 0.0098	0.998 ± 0.012	0.957 ± 0.012	0.973 ± 0.015	0.951 ± 0.018	0.935 ± 0.024
UniProt P62701	0.95 ± 0.063	0.87 ± 0.091	0.879 ± 0.11	0.873 ± 0.065	0.821 ± 0.071	0.851 ± 0.13
UniProt P55060|P55060-3	1 ± 0.012	1.02 ± 0.11	0.987 ± 0.032	1.01 ± 0.04	0.985 ± 0.027	1.02 ± 0.04
UniProt O75822|O75822-2	0.876 ± 0.042	0.941 ± 0.07	0.858 ± 0.031	0.949 ± 0.026	0.957 ± 0.029	0.99 ± 0.015
UniProt O95786|O95786-2	0.996 ± 0.051	0.944 ± 0.035	0.978 ± 0.022	0.942 ± 0.017	0.967 ± 0.021	0.933 ± 0.029
UniProt P60228	1.04 ± 0.073	1.04 ± 0.077	1.1 ± 0.11	1.18 ± 0.12	1.24 ± 0.12	1.33 ± 0.2
UniProt P52824|H0YA20	0.978 ± 0.0098	0.979 ± 0.023	0.955 ± 0.028	0.99 ± 0.025	0.96 ± 0.039	0.986 ± 0.03
USP8 (UniProt P40818)	1.036 ± 0.0058	1.05 ± 0.033	1.048 ± 0.0058	0.997 ± 0.015	0.996 ± 0.042	1.01 ± 0.033
UniProt O96028|O96028-3|O96028-5	1.08 ± 0.034	1.16 ± 0.026	1.23 ± 0.033	1.32 ± 0.044	1.35 ± 0.03	1.47 ± 0.059
UniProt Q10589|Q10589-2	1.0272 ± 0.00052	1.04 ± 0.011	1.03 ± 0.025	1.03 ± 0.028	1.05 ± 0.056	1.04 ± 0.048
UniProt P60866|P60866-2	0.932 ± 0.061	0.906 ± 0.058	0.883 ± 0.13	0.91 ± 0.04	0.889 ± 0.043	0.929 ± 0.13
UniProt P01112	1.06 ± 0.026	1.04 ± 0.016	1.03 ± 0.021	1 ± 0.062	1.06 ± 0.021	1.01 ± 0.025
UniProt P20073|P20073-2	0.966 ± 0.053	0.996 ± 0.093	0.989 ± 0.069	0.998 ± 0.086	1.04 ± 0.052	0.995 ± 0.096
UniProt P41227|P41227-2	1.02 ± 0.036	1.07 ± 0.06	1.09 ± 0.03	1.15 ± 0.081	1.12 ± 0.052	1.18 ± 0.039
